Source: PubChem (several laboratories)
Rows were chosen to be rich in hits. Some 4.6% of all compounds tested hit in one or more screens of this group.
HIF-2a inh = blocks HIF-2a reporter activity. 786-0 RCC cells HIF-2a reporter, luciferase luminescence, overnight. 360,000 tested, 0.72% active. inhibition, % at 18.8 µM. AID 624352;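 active = inhibition of the luminescence signal of 40% or more relative to plate controls, in a single-dose primary screen at 18.75 µM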
KKLEB tox = counter-screen for CF NF-kB inhibitors: cytotoxicity | KKLEB CF airway cells viability, ATPlite luminescence, overnight; hits give low values; cells stimulated with P. aeruginosa culture filtrate | activity change (cytotoxicity), % at 5 µM | 360,000 tested, 0.36% active;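 active = corrected activity change at or below -50% at 5 µM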
Peg3 promoter = reduces Peg3 promoter-driven luciferase expression in HeLa. 360,000 tested, 1.7% active. HeLa PEG-Prom luciferase reporter, luminescence, overnight. AID 588405. inhibition, % at 20 µM;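 active = inhibition of at least 50% at 20 µM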
CF NFkB block = blocks PAF-induced NF-kB reporter in cystic fibrosis cells. KKLEB NF-kB-GFP reporter, GFP fluorescence overnight. inhibition, % at 5 µM. 360,000 tested, 0.86% active;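 active = at least 50% inhibition at 5 µM, scaled per plate between neutral and stimulator controls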;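 note: PAF is a Pseudomonas aeruginosa culture filtrate used as stimulus; plate controls were PAF-stimulated DMSO wells for no effect and unstimulated DMSO wells for full effect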
Mdm2 MdmX PPI = disrupts the human Mdm2-MdmX interaction. O15151+Q00987. SaOS-2 split-luciferase Mdm2/MdmX complementation, luminescence. 330,000 tested, 3% active. inhibition, % at 8 µM;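 active = inhibition of at least 50% at 8 µM in the primary screen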
ABHD5 PLIN5 PPI = blocks binding of human ABHD5 to perilipin-5; Q00G26+Q8WTS1; Split G. princeps luciferase complementation, luminescence, 4 h; inhibition, % at 4 µM; 360,000 tested, 0.78% active;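 active = inhibition above the mean inhibition across every tested compound plus 3 SD, cut at about 22% in these data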;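 note: 0% = DMSO only wells and the 100% control is not disclosed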
Target sequence (Q00G26 whole entry, looked up): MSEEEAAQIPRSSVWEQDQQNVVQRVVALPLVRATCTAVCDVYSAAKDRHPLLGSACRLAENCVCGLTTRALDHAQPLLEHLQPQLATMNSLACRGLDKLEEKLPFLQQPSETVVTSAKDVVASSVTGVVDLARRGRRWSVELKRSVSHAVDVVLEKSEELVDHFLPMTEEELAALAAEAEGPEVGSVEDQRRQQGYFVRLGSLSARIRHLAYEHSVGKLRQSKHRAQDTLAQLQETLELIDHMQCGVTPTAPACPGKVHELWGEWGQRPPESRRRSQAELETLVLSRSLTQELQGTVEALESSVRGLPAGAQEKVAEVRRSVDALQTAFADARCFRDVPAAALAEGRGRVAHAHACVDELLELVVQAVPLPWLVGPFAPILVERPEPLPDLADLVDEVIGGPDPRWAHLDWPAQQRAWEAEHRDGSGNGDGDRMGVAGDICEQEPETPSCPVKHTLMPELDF
Target sequence (Q8WTS1 whole entry, looked up): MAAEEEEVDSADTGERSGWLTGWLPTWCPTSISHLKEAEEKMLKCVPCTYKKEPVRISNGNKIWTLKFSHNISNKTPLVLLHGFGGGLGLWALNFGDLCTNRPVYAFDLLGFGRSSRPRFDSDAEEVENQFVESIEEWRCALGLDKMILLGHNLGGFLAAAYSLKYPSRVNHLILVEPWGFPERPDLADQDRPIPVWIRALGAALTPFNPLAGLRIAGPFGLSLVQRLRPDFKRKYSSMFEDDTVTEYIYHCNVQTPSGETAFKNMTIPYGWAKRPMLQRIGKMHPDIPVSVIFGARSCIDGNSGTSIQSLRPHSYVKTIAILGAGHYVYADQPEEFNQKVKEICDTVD
Mdm2 MdmX conf = human Mdm2/MdmX binding inhibition, confirmed; AID 489028; inhibition, % at 8 µM; luminescent assay; shares compounds with Mdm2 MdmX PPI; 10,000 tested, 55% active; in the data active = inhibition above about 40%
FLuc counter = full-length luciferase inhibition in Mdm2/MdmX counter-screen; shares compounds with Mdm2 MdmX PPI; SaOS-2 full-length luciferase counterscreen, luminescence; inhibition, % at 8 µM; 6,200 tested, 77% active; AID 504607;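 active = mean inhibition at 8 µM reaching about 37%, which flags the compound as non-specific, limit read from the data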;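 note: p53-null SaOS-2 cells with luciferase driven by a doxycycline-inducible promoter; compound on cells about two nights before reading with doxycycline added after day one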
An asterisk follows results filed as active; · = no result given.

SMILES | HIF-2a inh | KKLEB tox | Peg3 promoter | CF NFkB block | Mdm2 MdmX PPI | ABHD5 PLIN5 PPI | Mdm2 MdmX conf | FLuc counter
COc1ccc(-c2oc3cc(OC)c(O)c(OC)c3c(=O)c2OC)cc1O | -68 | -29 | 41 | 34 | 64* | -1 | 42* | 28
COc1cc(OC)c2c(-c3cccc(-c4sccc4C(C)=O)c3)cc(=O)oc2c1 | -4 | -24 | -17 | 60* | 72* | 2 | 55* | 55*
O=C(Nc1nnc(-c2ccc3c(c2)CCCC3)o1)c1ccccc1 | -105 | -4 | -36 | -17 | 57* | 7 | 66* | 47*
CC(C)(C)NC(=O)C[C@H]1C[C@H](C(=O)N2CCCCC2)[C@@]2(CCc3ccccc3)c3[nH]c4ccc(Cl)cc4c3CCN2C1=O | 12 | -10 | 21 | 2 | 52* | -5 | 32 | 73*
COc1ccc(NC(=O)c2cc(-c3ccccc3Cl)on2)cc1 | -237 | 11 | -166 | -14 | -29 | 0 | · | ·
COC(=O)c1cn[nH]c1NC(=S)Nc1ccc(Cl)c(Cl)c1 | -176 | 14 | -162 | 23 | 56* | -7 | -20 | ·
COc1cc(/C=C2\SC(=S)N(CCC(=O)Nc3ccc(O)cc3)C2=O)cc(OC)c1OC | 30 | -32 | 10 | 26 | 92* | -4 | 15 | ·
COc1ccc([C@H]2[C@H]3C=CC[C@@H](C)[C@@H]3C(=O)N2Cc2ccccc2)cc1Cl | 28 | -11 | 22 | 35 | 34 | -1 | · | ·
O=c1ccsc2ccccc12 | 8 | -4 | 1 | 15 | · | -3 | · | ·
Oc1ccc(-c2[nH]ncc2-c2ccc(Cl)cc2)c(O)c1 | 19 | -4 | 27 | 20 | 25 | 10 | · | ·
CC(=O)Oc1ccccc1C1=NN(C(=O)/C=C/c2ccccc2)C(c2ccccc2)C1 (configuration not stated) | 4 | -18 | 13 | 37 | 51* | 2 | 6 | ·
COC(=O)c1ccc(COc2ccc(CNCc3ccc(Cl)cc3)cc2)cc1 | -97 | 1 | -135 | -7 | -32 | -5 | · | ·
O=C(/C=C/c1ccccc1)NC(NC(=S)Nc1cc(Cl)ccc1Cl)C(Cl)(Cl)Cl (configuration not stated) | -14 | 4 | 5 | 10 | 89* | 0 | 87* | 31
O=S(=O)(NC(=S)c1ccccc1)c1ccccc1 | 13 | 1 | 8 | -16 | -2 | -4 | · | ·
Cc1csc(CNc2ncnc3ccc(-c4cccnc4)cc23)c1 | 24 | -20 | 19 | 17 | 12 | -11 | · | ·
O=C(CN1C(=O)NC2(CCCC2)C1=O)NCc1ccccc1 | 4 | -20 | 1 | -2 | 2 | 1 | · | ·
COc1cc(/C=C(/C#N)C(=O)NC(C)c2ccccc2)cc(OC)c1O (configuration not stated) | 24 | 0 | 17 | -12 | -20 | 14 | · | ·
CCn1nc(C)c(CN2CCC(C(=O)Nc3cccc(-c4cccc(F)c4)c3)CC2)c1C | 9 | -9 | 35 | 24 | 53* | 12 | 18 | ·
CN(C)CCCN(C(=O)c1cc(-c2cccs2)nc2ccccc12)c1nc2c(F)cccc2s1 | 8 | -21 | 71* | 31 | 57* | 17 | 31 | ·
CC1(C)Cc2c(C#N)c(N3CCCC3)nc(-c3ccco3)c2CO1 | -3 | 0 | 11 | -6 | 15 | 19 | · | ·
CC(C(=O)Nc1ccc(Br)cc1)N(C)CC(=O)NCc1ccco1 (configuration not stated) | 4 | 24 | 1 | -11 | · | 1 | · | ·
CCN(CC)CCCNc1ccc(-c2nnc(-c3ccc(OCC(C)C)cc3)o2)cn1 | 16 | -19 | 113* | 3 | 100* | 20 | 88* | 24
CN1CCN(c2ncnc3c2ncn3[C@H]2CN(Cc3ccc4c(c3)OCO4)C[C@@H](CO)O2)CC1 | 8 | 0 | -4 | -6 | · | -1 | · | ·
C[C@@H]1C=CC(=O)O[C@@H]1c1ccc(C(F)(F)F)cc1 | · | · | · | · | 76* | · | 69* | 9
O=C(NC(Cc1c[nH]c2ccccc12)C(=O)Nc1ccc(F)c([N+](=O)[O-])c1)c1cccs1 (configuration not stated) | -11 | -10 | 6 | -9 | 96* | 5 | 87* | 25
COc1cccc(Sc2nc(-c3ccccc3)ncc2S(C)(=O)=O)c1 | -87 | -13 | -19 | 38 | 62* | -4 | 36 | ·
